In the library only some 9.6% were active in any assay of this set; here they are far more common.
Lmaj promast: Leishmania major promastigote growth inhibition, primary screen. Leishmania major promastigotes, resazurin fluorescence viability. inhibition, % at 10 µM. 9% of 200,000 active; in the data active means inhibition above about 50%;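 further: promastigotes grown with compound for 44 hours at 28 °C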
Ins promoter up: insulin promoter activators in MIN6 cells, imaging, high-content screening, mouse beta cells | MIN6 insulin promoter-GFP reporter; stronger effect = higher value | z-score at 5 µM | 0.3% of 190,000 active | AID 1625, 2009;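 active means z-score above 3 at 5 µM with at least 500 cells counted in the well; inconclusive means wells under 500 cells, flagged as cytotoxic or low count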
Insulin prom inh: inhibitors of insulin promoter-driven GFP, primary screen, imaging, TRM-6 cells (human fetal islet line), eGFP reporter, cell count; inhibition, % at 2 µM; reporter expression induced with tamoxifen; 0.9% of 130,000 active;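 active means inhibition above the mean plus 3 SD, with well images judged a real hit on visual review, cut at about 60% in these data, passing the limit was not always enough; inconclusive means inhibition over the cutoff but images rejected on review; inactive means inhibition not above the cutoff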
PTEN del growth: growth suppression of PTEN-null HCT116, primary screen, cell-based, CellTiter-Glo; HCT116 PTEN-null viability, 60 h; stronger effect = lower value; viability, % at 10 µM; 1.2% of 140,000 active; AID 827, 2007;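 active means viability at or below a set limit, 4 SD under the median of all tested compounds, cut at about 3.7% in these data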;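 further: PTEN knockout HCT116 line with beta catenin targeted HCT116 as companion control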
Autophagy HCS: autophagy modulators in MEF cells, primary screen, imaging, high-content, MEF GFP-LC3; AID 463193, 2010; MEF GFP-LC3 puncta imaging; test concentration mostly 10 µM; calls only at 10 µM (by protocol); 0.98% of 190,000 active;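 active means percentage of spot-positive cells more than 3 SD above its plate mean, without a fluorescence outlier flag or 80% toxicity; inconclusive means no clear call, values can overlap the other calls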
bCat KO growth: primary screen for growth suppressors in beta-catenin knockout HCT116 cells (colon tumor, human) | HCT116 beta-catenin knockout viability, CellTiter-Glo, 60 h; stronger effect = lower value | viability, % at 10 µM | 1.5% of 140,000 active | AID 818, 2007;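 active means viability at or under a set limit, the compound median less 4 SD, cut at about 6% in these data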
Of the large screens only hits and unclear results are named; the others gave an inactive call.

COc1cccc(N2CCN(C(=O)c3ccc(CSc4nc5ccncc5[nH]4)cc3)CC2)c1	none
CCc1ccc(NS(=O)(=O)c2ccc3[nH]cc(C(=O)N4CCc5ccccc54)c(=O)c3c2)cc1	none
CCN1CCN(S(=O)(=O)c2ccc3ccccc3c2)CC1	none
O=C(Cn1cnc2cc([N+](=O)[O-])ccc2c1=O)NCc1ccccc1	Lmaj promast 59.9 (no result: Insulin prom inh, PTEN del growth, bCat KO growth)
COc1ccc2[nH]c3c(=O)n(N)c(C)nc3c2c1	Insulin prom inh 80.7
c1ccc(CCN(Cc2ccccc2)C2CCN(C3CCCC3)CC2)cc1	Lmaj promast 92 (no result: Insulin prom inh, PTEN del growth, bCat KO growth)
CCCC(=O)C1=C(O)C(C(=O)OC)C(C)(C)CC1=NC(C)C (configuration not stated)	none (no result: Ins promoter up)
Cc1ccc(Oc2ncc(CN3CCOCC3)s2)cc1	Lmaj promast 77 (no result: Ins promoter up)
Cc1nn(-c2ccccc2)c(C)c1C(=O)OCC(=O)N1CC(=O)Nc2ccccc21	Insulin prom inh 93
COC(=O)C1=C(C)OC(N)=C(C#N)C1c1ccc(OC)c(OC)c1OC (configuration not stated)	none
O=C(CNC(=O)c1cccc(F)c1)N/N=C/c1cc(Br)ccc1OCc1ccccc1	Lmaj promast 51.1
CCN(CC)CCN(Cc1cc2ccc(C)cc2[nH]c1=O)C(=S)Nc1ccccc1C(=O)OC	none (no result: PTEN del growth, bCat KO growth)
Cc1ccc(-n2cccc2/C=C2/C(=N)N3C(=NC2=O)SN=C3S(C)(=O)=O)cc1Cl	none (no result: Insulin prom inh)
Cc1ccc(S(=O)(=O)C2(C(=O)N3CCN(c4cc(C)ccc4C)CC3)CC2)cc1	Lmaj promast 72.5 (no result: PTEN del growth, bCat KO growth)
O=C(CN1CCN(c2ccccn2)CC1)N(c1ccccc1)c1ccc2ccccc2c1	Lmaj promast 97
COc1cc(CNc2nnnn2C)ccc1OCc1c(F)cccc1Cl	none (no result: PTEN del growth, bCat KO growth)
O=C(Cn1cc2c(n1)CCCC2)NC1CCCCCC1	none
COc1ccc(CCN(Cc2nc3ccccc3c(=O)[nH]2)C(=O)c2ccco2)cc1	none
COc1ccc(-c2nnn(CC(=O)N(CC(=O)NCCC(C)C)c3ccccc3)n2)cc1OC	Lmaj promast 73
Cc1ccc(C)c(SCC(=O)Nc2cc(C)nn2-c2ccc(F)cc2)c1	none (no result: Insulin prom inh)
O=S(=O)(c1ccc(N2CCC(c3ccc(Cl)cc3)=N2)cc1)N(CCO)CCO	none
c1ccc(CC2CCN(C(c3cccs3)c3nnnn3C3CCCC3)CC2)cc1 (configuration not stated)	Lmaj promast 64
CCCCc1ccc(NC(=O)COc2ccc(C(=O)Nc3ccccc3C)cc2)cc1	none
CC(=O)C1=C(c2ccc(Br)cc2)C(=O)c2ccccc2C1=O	Lmaj promast 100, Ins promoter up inconclusive, PTEN del growth 1.4, bCat KO growth 1.6
O=C(CCCc1c[nH]c2ccccc12)N1CCCCCC1	none (no result: Insulin prom inh)
CCOc1ccc(CCNC(=O)CCc2c(C)nc3ncnn3c2C)cc1OCC	none
CN1CCN(CCCNC(=O)c2ccc(/C=C3\Sc4ccccc4N(Cc4ccccc4F)C3=O)cc2)CC1	Lmaj promast 99.8 (no result: Ins promoter up, PTEN del growth, bCat KO growth)
CCOc1cc(CNCc2cccnc2)ccc1OCC(=O)NC(C)(C)C	Lmaj promast 83.1 (no result: Insulin prom inh, PTEN del growth, bCat KO growth)
O=C(C[n+]1cn(C(F)F)c2ccccc21)c1ccc(Br)cc1	none (no result: Insulin prom inh, PTEN del growth, bCat KO growth)
COc1ccc2cc(C(=O)C3CCCN(Cc4cccc(C)n4)C3)ccc2c1 (configuration not stated)	Lmaj promast 86 (no result: Insulin prom inh, PTEN del growth, bCat KO growth)
COc1ccccc1NC(=O)CCC(=O)N(Cc1ccc(OC)c(OC)c1)c1nccs1	none (no result: Insulin prom inh, PTEN del growth, bCat KO growth)
COc1cccc2sc(NN)nc12	Lmaj promast 60 (no result: Ins promoter up, Insulin prom inh, PTEN del growth, bCat KO growth)
COc1ccccc1NC(=O)CN(Cc1ccco1)C(=O)c1cccs1	none (no result: Ins promoter up, Insulin prom inh)
S=C(NCc1cccnc1)NCc1cccnc1	none (no result: PTEN del growth, bCat KO growth)
COc1ccc(C(C)=O)cc1CSc1nc2ccccc2c(=O)n1-c1ccccc1C	Lmaj promast 78
CC(C)C(=O)Nc1nc2cc3c(cc2s1)OCCO3	none (no result: Lmaj promast, Insulin prom inh, PTEN del growth, Autophagy HCS, bCat KO growth)
CCC(=O)Nc1ccc(N2CCN(Cc3ccccc3F)CC2)cc1	none (no result: Insulin prom inh)
OCCN1CCN(Cc2cc(Br)cc(Br)c2O)CC1	none
COc1ccc(/C=C/C2=NN(C)C(=O)CC2)cc1	Insulin prom inh 84.6 (no result: PTEN del growth, bCat KO growth)
O=C(O)CCC(=O)Nc1ccc(Cc2ccc(NC(=O)CCC(=O)O)cc2)cc1	none (no result: Insulin prom inh)
COc1ccc(CNCC(O)(c2ccc(F)cc2)c2ccc(F)cc2)cc1	Autophagy HCS active (no result: PTEN del growth, bCat KO growth)
CCOc1ccc(C2C([N+](=O)[O-])=C(C)N(C)C(=O)N2C)cc1OC (configuration not stated)	Lmaj promast 56 (no result: Insulin prom inh, PTEN del growth, bCat KO growth)
Clc1cccc(N2CCN(Cc3nnc(-c4ccccc4)o3)CC2)c1	none (no result: Insulin prom inh, PTEN del growth, bCat KO growth)
Cc1cc(C(=O)Nc2cccc(S(=O)(=O)N3CCCCC3)c2)c2ccccc2n1	none (no result: PTEN del growth, bCat KO growth)
CCN1CCN(CCCN(Cc2ccco2)C(=S)Nc2cccc(Cl)c2C)CC1	Autophagy HCS active (no result: Insulin prom inh, PTEN del growth, bCat KO growth)
CSc1nc(=S)n(Cc2ccccc2)c(C)c1C(C)=O	Autophagy HCS active
O=C(NNc1nc(N2CCOCC2)nc(N2CCOCC2)n1)Nc1ccc(Cl)cc1	none (no result: Insulin prom inh, PTEN del growth, bCat KO growth)
COc1ccc2nc(N3CCCC(C(=O)NCCCN4CCN(C)CC4)C3)sc2c1 (configuration not stated)	Lmaj promast 64
Cc1cccc(CN2CCCC(C(=O)N3CCc4ccccc4C3)C2)c1 (configuration not stated)	Lmaj promast 95.4 (no result: Ins promoter up)
CCOc1ccccc1Nc1nc2ccccc2n1C(C)C	Lmaj promast 83 (no result: PTEN del growth, bCat KO growth)
COc1cc(OC)cc(-c2cc3nc(C)c(CCC(=O)NCc4ccccc4)c(C)n3n2)c1	none (no result: Lmaj promast, Insulin prom inh, PTEN del growth, Autophagy HCS, bCat KO growth)
Cc1cc(C)n(-c2ccc(C(=O)Nc3ccc(S(=O)(=O)N(C)C)cc3)cc2)n1	none
O=C(Cc1ccc(-n2c(=O)c3ccccc3n(Cc3ccccc3Cl)c2=O)cc1)NCC1CCCO1 (configuration not stated)	Lmaj promast 100 (no result: PTEN del growth, bCat KO growth)
CC(Nc1ccc(Br)cn1)c1cc(Cl)ccc1O (configuration not stated)	Lmaj promast 92
CCN(CC)S(=O)(=O)c1ccc(OC(C)C)nc1	none (no result: Ins promoter up)
O=C(OC(c1ccc(NS(=O)(=O)c2ccccc2)cc1)(C(F)(F)F)C(F)(F)F)c1ccccc1	Lmaj promast 100
O=C(CN(C(=O)CCC(=O)Nc1nccs1)c1ccc(F)c(Cl)c1)NCc1ccco1	Lmaj promast 90 (no result: Insulin prom inh)
Nc1nc(N2CCN(c3cccc(Cl)c3)CC2)n[nH]1	none (no result: Insulin prom inh, PTEN del growth, bCat KO growth)
COc1ccc(COC(=O)Nc2cc3c(C(F)(F)F)nn(C)c3s2)cc1	none
Cc1cc(C)nc(Nc2n[nH]c(-c3ccccc3Br)n2)n1	none
COc1ccc(-c2[nH]ncc2C=O)cc1	Insulin prom inh 60
CC(=O)Sc1nc(-c2ccccc2)[nH]c1S(=O)(=O)c1ccc(C)cc1	none (no result: PTEN del growth, bCat KO growth)
O=C(Nc1cccc(Cl)c1N1CCCCC1)c1ccc2c(c1)OCCO2	none (no result: Ins promoter up)

Screens: PubChem BioAssay, several laboratories
